# Compound activity: PubChem BioAssay, National Center for Advancing Translational Sciences (NCATS)
# Most compounds without a hit are left out; they make up all but 2.7% or so of the library.
# IP6K1 inhibitor = inhibitors of human IP6K1 | Q92551 | activity change, % (series mostly up to about 58 µM) | actives 0.81% (n = 140,000) | IP6K1 kinase, ADP-Glo luminescence, 2 h; active compounds read low | AID 1645851; in the data active means activity change below about -25%; further: on the % scale 0 is the no-effect control and ±100 the full control effect
#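 ADP-Glo luminescence measures ADP made by human IP6K1 during a 2 h RT reaction with ATP/IP6 (mix at 1.3 mM/130 uM); top library doses 57.5 and 19.1 uM final.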
# KDM5B inhibitor = inhibitors of human KDM5B histone demethylase; Potency, µM (top dose mostly 57.7 µM), hits mostly inhibitors; AID 1347165; KDM5B demethylase, FDH-coupled NADH fluorescence (FDH is formaldehyde dehydrogenase); actives 2.6% (n = 220,000); Q9UGL1; active means well fitted inhibition curve with a large enough effect; inconclusive means small, poorly fitted or top-dose-only effect; inactive means no such curve, though single readings can be large or run the other way; further: potency means the concentration at half of the fitted maximal effect; 0% is about no effect; nearly all actives have a fitted effect of over 70% in size
#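 Coupled FDH/NAD⁺ fluorescence readout. KDM5BΔAP 200 nM final; compound titration, 10 min RT preincubation; substrate mix 12.5 µM H3K4me3, 25 µM 2-OG, 50 µM Fe(II), 100 µM ascorbate, 0.25 mM NAD⁺, 0.25 U/mL FDH; ΔRFU over 30 min.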
# The depositor's hits bear a star; i = inactive; ? = inconclusive; · = no result given.
SMILES,IP6K1 inhibitor,KDM5B inhibitor
COC(=O)c1c(C)[nH]c(C(=O)N2CCCC2c2ccccc2)c1C (configuration not stated),·,i
COc1cccc(Nc2ccc3c(n2)C(C)(C(=O)NCCc2ccccn2)CN(C)C3)c1 (configuration not stated),2,?
COCc1ccc2c(c1)c(OC(C)(C)C(=O)NCc1ccncc1)nn2CCC(C)C,-7,?
Cc1cc(C)c(CNC(=O)c2nc(-c3cccnc3)cc3[nH]ccc23)c(=O)[nH]1,20,i
COc1cccc(-c2cccc(C(=O)N3CCCC3C(=O)N3CCOCC3)c2)c1 (configuration not stated),-1,·
C[C@@H]1CN(C(=O)c2ccnc(-c3nnc4ccc(Nc5ccccc5)nn34)c2)C[C@H](C)O1,7,i
Cc1nc(-c2ccc(C)c(S(=O)(=O)N3CCCC(C(=O)NCc4ccc5c(c4)OCO5)C3)c2)no1 (configuration not stated),·,i
O=C(O)CCC(=O)N[C@H]1CO[C@H]2[C@@H]1OC[C@@H]2Nc1nccc(-c2ccco2)n1,10,32µM*
O=C(N[C@H]1CO[C@H]2[C@@H]1OC[C@@H]2Nc1nccc(C2CCCC2)n1)c1ccco1,4,?
N#CC(Cc1ccc(Cl)cc1)(Cc1ccc(Cl)cc1)C(=O)NC1CCCCC1,·,i
O=C(NC1CCN(Cc2cccc(-c3cccs3)c2)CC1)c1ccccc1,-2,·
COc1ccc(-c2cc3c(cn2)CN(Cc2ccncc2)CCN3)cc1,-18,35µM*
O=C(Nc1ccc(Cl)cc1)c1nc2c(o1)CCN(CC1CCCC1)CC2,-2,?
CCc1ccccc1-n1nc(-c2c(C)nc3scc(CC(=O)NCCOC)n3c2=O)cc1C,1,?
O=Cc1cccc(-c2ccc(C(=O)O)o2)c1,-20,126µM*
Cc1noc(C)c1-c1cc2cc(C(C)C)oc2c(N2CCN(C)C(=O)C2)n1,-14,?
Cn1ncc2c(C(=O)NCCc3ccc(F)cc3)cc(-c3ccc(Cl)cc3)nc21,-13,·
Cc1noc(C)c1CCCNC(=O)c1ccc(N2CCN(CC3CC3)CC2)nc1,6,28µM*
O=C(O)C1=NOC2CN(Cc3cccc(C(F)(F)F)c3)CC12 (configuration not stated),1,100µM*
O=C(Cc1noc(C(=O)NCc2cccc(F)c2)n1)Nc1cccc2ncccc12,·,i
Cc1ccc(C(=O)NCc2nnc3c(-c4nc(C(C)C)no4)cccn23)cc1C,10,28µM*
O=c1c(-c2ccccc2)nnc2sc(-c3ccc(F)c(Cl)c3)nn12,·,i
Cc1ccc(NC(=O)CSc2nnc(Cc3ccccc3)o2)cc1Cl,·,i
Cc1ccc(SC(C(=O)c2ccccc2)C(=O)c2ccccc2)cc1,·,i
O=C1c2cnc(-c3ccc(Oc4ccccc4)cc3)nc2OCCN1CC1CC1,2,35µM*
SMILES,IP6K1 inhibitor,KDM5B inhibitor
C#CCNC(=O)CNC(=O)CCc1ncc(-c2ccccc2)o1,·,i
O=C(c1cc(F)ccc1F)N1CCC2(CC1)N=C(c1ccc(Cl)cc1)NO2,-2,22µM*
COc1ccc(NC(=O)c2ccc3c(c2)NC(C)(COc2ccccc2)CO3)cc1OC (configuration not stated),7,32µM*
CC1(CNc2ccccc2)COc2ccc(C(=O)NCc3ccc(F)cc3)cc2N1 (configuration not stated),3,32µM*
COC(=O)N1CCC(N2C(=O)c3c(c(C)nn3-c3ccccc3)C2C)C1 (configuration not stated),-1,·
CCc1ccc(CNC(=O)c2cc3c(=O)oc4ccc(C)cc4c3s2)cc1,13,?
CC(C(=O)N(C)CC(=O)Nc1ccccc1C(F)(F)F)N1CCN(Cc2ccccc2)CC1 (configuration not stated),·,i
C1CCC(CN2CCn3c(nnc3C3CCCNC3)C2)CC1 (configuration not stated),5,25µM*
Cc1ccc2cc(CN3C[C@@H](CO)[C@H](c4nc(C)no4)C3)c(=O)[nH]c2c1,-4,28µM*
CC1(CCCCN2CCOCC2)COc2ccc(C(=O)Nc3cccnc3)cc2N1 (configuration not stated),10,?
CCn1cc(CN2C[C@@H](COc3ccccc3)[C@H](C(N)=O)C2)c(C)n1,4,i
c1cc(Cn2ccc3c(N4CCOCC4)nc(-c4cn[nH]c4)cc32)ccn1,3,?
O=C(NCCN1CCOCC1)c1ccc(Cl)cc1,6,·
CC(=O)c1c(C)nn(CCC(=O)N[C@@H]2CCNC[C@H]2O)c1C,21,i
CC(C)CCNC(=O)c1ccc(-c2nnc3ccc(NC(=O)C4CCC4)cn23)cc1,-7,?
OCC1CCCN(c2ccc(-c3nc(-c4cccc(C(F)(F)F)c4)no3)cn2)C1 (configuration not stated),-2,28µM*
COc1ccc(-c2nc(-c3c(C)noc3C)cc3c2cc(C)n3CCN(C)C)cc1OC,-7,i
COc1ccc(C(=O)NC2CCN(Cc3ccc(-c4cc(F)ccc4OC)cc3)C2)cc1 (configuration not stated),-8,·
Cc1ccc(Cl)cc1NC(=O)N(C)Cc1nc(-c2ccccc2C)oc1C,·,i
c1coc(-c2ccnc(N[C@H]3CO[C@H]4[C@@H]3OC[C@@H]4NCC3CCCCC3)n2)c1,0,32µM*
CC(C)Nc1ncc(C(=O)NC2CC(=O)N(Cc3cccc(F)c3)C2)cn1 (configuration not stated),21,22µM*
Clc1ccc(CN2CCC3(CC2)CC(Cc2ccccc2)=NO3)cc1,-7,i
CC(=O)NC1(C)CCN(Cc2cnc(-c3ccccc3)s2)CC1,-3,i
O=C(NCCc1ccccn1)c1nc(-c2ccccc2)cc2[nH]ccc12,-4,i
CC(=O)c1ccc(S(=O)(=O)N2CCC(C(=O)Nc3nc4c(s3)CCC4)CC2)cc1,·,i
SMILES,IP6K1 inhibitor,KDM5B inhibitor
Cc1nn(-c2ccccc2)c2c1C(C1CC1)N(C1CCN(C(=O)c3ccc(F)cc3)C1)C2=O (configuration not stated),5,·
COc1ccc(NC(=O)Cc2nc(-c3ccccc3)oc2C)cc1OC,·,i
COc1ccc(-c2cc(C(=O)N(C)C)c3cnn(C)c3n2)cc1,3,·
Cc1noc(C)c1-c1cc2cc(CO)oc2c(N2CCS(=O)(=O)CC2)n1,10,35µM*
O=C(NCCc1ccc(Cl)cc1)c1cn2cc(-c3cccc(C(F)(F)F)c3)sc2n1,5,·
CC1Cc2cc(/C=C3/SC(=S)N(C)C3=O)ccc2O1 (configuration not stated),·,i
CCn1nc(C)c(-c2cc(C(=O)NCCc3noc(-c4ccccc4)n3)no2)c1C,9,i
CC(C)(C)c1cc(C=NCc2ccccc2)cc(C(C)(C)C)c1O,·,i
COc1cc(CN2CCN(Cc3ccccc3C)CC2)cc(OC)c1O,·,i
NCc1ccc(C(F)(F)F)cc1,·,i
C#CCN(C)C(=O)CC1COc2ccc(C(=O)NCCOC)cc2N1C (configuration not stated),8,32µM*
CCc1cccc(NC(=O)N2CCc3c(c4cc(F)ccc4n3C)C2)c1,-5,25µM*
COc1ccc(C(=O)N2C[C@@H]3C[C@H](C2)c2ccc(-c4ccc5ccccc5c4)c(=O)n2C3)cc1,4,28µM*
COc1ccccc1-c1nc(C#N)c(N2CCN(C(=O)c3cccs3)CC2)o1,·,i
COCCNC(=O)c1cc(NC(=O)C(C)C)cc2nc(C)ccc12,28,25µM*
Cc1cc(N2CCCCC2)nc2ccccc12,-10,·
COc1ncc(-c2ccc3ncn(C4CC4)c(=O)c3n2)cn1,3,32µM*
Cc1ccc(-c2ccc(C=O)cc2)c(C)c1,-14,?
CCCc1noc(-c2cccn3c(CNC(=O)c4cccc(F)c4)nnc23)n1,-3,25µM*
